# Results from PubChem BioAssay (NCI).
# Where “and” joins values, the source holds several entries; their conditions need not be identical. Identical values can stand only once. This is part of a sample that, as a whole, favours compounds with a hit. Of some 83,000 tested, about 20% had one in any assay.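 Step 1: grow cells in 96-well plates. Step 2: add test compound at a single concentration. Step 3: incubate 48 h. Step 4: record percent growth.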 Calls of active or inactive are those of the source. How the source made its calls: active means growth percent below 10; inactive means the rest.
# System: MDA-MB-468 breast
# Assay: NCI-60 one-dose screen, 48 h (100 = growth as untreated, 0 = no growth, -100 = all killed)
# Details: 10 µM unless noted
row,Structure (SMILES),growth
1,Cc1cccc(NC(=O)CCc2ccc(N3C(N)=NC(N)=NC3(C)C)cc2)c1,39.9% (inactive)
2,CCOC(=O)CC1CSC(N/N=C/c2ccc(-n3cccn3)cc2)=N1 (stereo not given),95.3% (inactive)
3,CC(C)=CC/C=C(/C)[C@H]1CC[C@]2(C)[C@@H]1CC[C@@H]1[C@@]3(C)CCCNC(C)(C)[C@@H]3CC[C@]12C,-50.1% [100 µM] (active)
4,COC(=O)c1nc(-c2ccc(C)cc2)oc1S(=O)(=O)c1cccc(OC)c1,71.7% (inactive)
5,O=C1CN(c2ccccc2)C(=O)C1C(=O)Nc1ccc(Cl)c(Cl)c1 (stereo not given),19.2% [100 µM] (inactive)
6,O=[N+]([O-])c1ccc(NS(=O)(=O)c2ccc(Cl)c(Cl)c2)cc1,64.6% (inactive)
7,S=C(c1ccc2c(c1)OCO2)N1CCN(c2cccc(Cl)c2)CC1,6.42% (active)
8,Fc1[nH]nc2ccc([C@@H]3Nc4ccc5[nH]ncc5c4[C@H]4C5CCC(C5)[C@@H]34)cc12 (stereo not given in full),16% (inactive)
9,COc1ccc(/C=C/c2nc3ccccc3c(=O)n2-c2ccc(C#Cc3ccc(C(C)(C)C)cc3)cc2C)c(OC)c1,97.9% (inactive)
10,COc1cc(/C=C2\CN(C)C/C(=C\c3cc(CN4CCCC4)c(O)c(OC)c3)C2=O)cc(CN2CCCC2)c1O,41.8% (inactive)
11,COc1ccc2cc(-c3nc4ccccc4s3)c(Cl)nc2c1OC,103% (inactive)
12,Clc1nc2ccccc2nc1-c1nnc(C2CCCCC2)o1,7.71% (active)
13,CCOC(=O)c1ccc(Nc2ncnc3c2cnn3-c2cccc(F)c2)cc1,103% (inactive)
14,Cc1nn(-c2ccc(Cl)cc2)c2nc3c(nc12)C(=O)C(=O)c1ccccc1-3,65.3% (inactive)
15,O=c1c2cc(F)ccc2sc2c(NCCO)nc3ccccc3c12,80.3% (inactive)
16,Nc1nc(-c2cc3c(cc2Cl)NC(=O)/C3=C/c2ccc(Cl)cc2)cs1,-14% (active)
17,CCOC(=O)c1ccc2c(c1)[n+](=O)c(C(=O)C1CCCS1)c(C(F)(F)F)n2[O-] (stereo not given),-80.5% (active)
18,Clc1cc(Cl)cc(N2N=C(c3cccc(Nc4ccncc4)c3)CC2c2ccc3c(c2)OCO3)c1 (stereo not given),24.8% (inactive)
19,COc1cc(NCCCCCCCNC(C)C)c2nccc(C)c2c1,9.01% (active) and 13.7% (inactive)
20,CC(=O)c1c(Nc2ccc(F)c(F)c2F)[nH]c2c(F)cc(F)cc2c1=O,-21.9% (active)

row,Structure (SMILES),growth
1,CCN1CCN(c2ccc(Nc3cc(-c4cccnc4Nc4c(Cl)c(OC)cc(OC)c4Cl)ncn3)cc2)CC1,89.6% (inactive)
2,COc1ccc(-c2nc(C#N)c(N3CCC(S(=O)(=O)N4CCOCC4)CC3)o2)cc1,107% (inactive)
3,CC(C)(C)CC(C)(C)c1ccc(OCCOCCSC(=N)N)cc1,-47.3% (active)
4,COc1ccc(C(=O)n2cc(C=O)c3ccccc32)cc1,105% (inactive)
5,COc1cccc(/C=N\NC(=O)c2ccncc2)c1O,64.4% (inactive)
6,CN(C)CCCC1(c2ccc(F)cc2)OCc2cc(-c3cc4ccccc4s3)ccc21 (stereo not given),-8.95% (active)
7,CCCCn1cnc2c(SCc3ccc([N+](=O)[O-])cc3)nc(N)nc21,80.8% (inactive)
8,O=C(COc1ccc(-c2nc3cc(Cl)c(Cl)cc3[nH]2)cc1)N=Nc1c(O)[nH]c2ccccc12,-49.5% (active)
9,O=C1Cc2cc(CCN3CCN(c4nsc5ccccc45)CC3)c(Cl)cc2N1,49.1% (inactive)
10,CCOC(=O)/C=C\C(=O)NC(N)=O,88.6% (inactive)
11,N#CC1=C(/N=C/c2ccccc2)Oc2c(ccc3ccccc23)C1c1ccc([N+](=O)[O-])cc1 (stereo not given),102% (inactive)
12,COc1cc(NC(=O)c2cc3ccccc3cc2O)c(OC)cc1Cl,-5.6% (active)
13,CCCNc1nc2ccccc2c2c1S(=O)(=O)c1ccc(Cl)cc1C2=O,3.32% (active)
14,CNc1ccc2nc3ccc(=[N+](C)C)cc-3sc2c1,-48.1% (active) and -39.5% (active)
15,CC1(C)[C@@H](O)CC[C@]2(C)[C@H]3CC[C@@H]4[C@H]5[C@H](C(=O)/C=C\c6ccncc6)CC[C@]5(O)CC[C@@]4(C)[C@]3(C)CC[C@@H]12,17.5% (inactive)
16,COC(=O)c1sccc1-c1cc(O)c(C(=O)Nc2ccccc2)s1,85.4% (inactive)
17,Cc1nc(Sc2nc3ccc([N+](=O)[O-])cc3s2)sc1C,6.67% (active)
18,COc1ncnc2c1cnn2C,106% (inactive)
19,COc1cc2c(cc1OC)C(Sc1ccc(F)cc1)c1c(nc(N)c(C#N)c1N)O2 (stereo not given),-56.4% (active)
20,C[N+]1=C(/C=C/c2ccccc2Cl)C(C)(C)c2ccccc21,88.1% (inactive)
